KCNH2 3.1 block: blocks the human KCNH2 3.1 channel isoform; activity change, % (tested at about 1.8 µM); U2OS KCNH2 3.1, thallium flux FluxOr; active compounds read low; 0.95% of 340,000 active;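 active = maximum activity change below -70%; inconclusive = maximum activity change from -70% to -50%; inactive = maximum activity change above -50%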;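 also: thallium influx rate constant from kinetic fluorescence after stimulation buffer; % is scaled to controls: 0 for no effect and ±100 for the full control effect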
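Steps: virus added to U2OS suspension (4 h, RT, dark); medium with 10% FBS added, cells plated, 37 C overnight; FluxOr/Red40 loading buffer 45 min RT; stimulation buffer, 2 min kinetic read; rate constant normalized.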
KCNH2 WT inh: blocks the wildtype human KCNH2 potassium channel | Q12809 | U2OS, BacMam KCNH2, thallium flux FluxOr; active compounds read low | activity change, % at 1.84 µM | 0.37% of 340,000 active | AID 720551;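 active = maximum activity change below -70%; inconclusive = maximum activity change between -70% and -50%; inactive = maximum activity change above -50%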; also: % is scaled to controls: 0 for no effect and ±100 for the full control effect
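U2OS cells were transduced with wild-type KCNH2 virus (2.03 x 10^8 / mL) for 4 h at room temperature, then cultured overnight at 37 C. Thallium flux was read with FluxOr dye. Rate constants were normalized to DMSO controls.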
TRPV1 ag: human TRPV1 agonism; 0.19% of 320,000 active; activation, % at 8.33 µM; TRPV1-expressing cells, Fluo-8 calcium influx, agonist mode; in the data active = activation above about 80%; inconclusive = between about 30% and that limit; also: 0% is about no effect
Target sequence (Q8NER1 whole entry, looked up): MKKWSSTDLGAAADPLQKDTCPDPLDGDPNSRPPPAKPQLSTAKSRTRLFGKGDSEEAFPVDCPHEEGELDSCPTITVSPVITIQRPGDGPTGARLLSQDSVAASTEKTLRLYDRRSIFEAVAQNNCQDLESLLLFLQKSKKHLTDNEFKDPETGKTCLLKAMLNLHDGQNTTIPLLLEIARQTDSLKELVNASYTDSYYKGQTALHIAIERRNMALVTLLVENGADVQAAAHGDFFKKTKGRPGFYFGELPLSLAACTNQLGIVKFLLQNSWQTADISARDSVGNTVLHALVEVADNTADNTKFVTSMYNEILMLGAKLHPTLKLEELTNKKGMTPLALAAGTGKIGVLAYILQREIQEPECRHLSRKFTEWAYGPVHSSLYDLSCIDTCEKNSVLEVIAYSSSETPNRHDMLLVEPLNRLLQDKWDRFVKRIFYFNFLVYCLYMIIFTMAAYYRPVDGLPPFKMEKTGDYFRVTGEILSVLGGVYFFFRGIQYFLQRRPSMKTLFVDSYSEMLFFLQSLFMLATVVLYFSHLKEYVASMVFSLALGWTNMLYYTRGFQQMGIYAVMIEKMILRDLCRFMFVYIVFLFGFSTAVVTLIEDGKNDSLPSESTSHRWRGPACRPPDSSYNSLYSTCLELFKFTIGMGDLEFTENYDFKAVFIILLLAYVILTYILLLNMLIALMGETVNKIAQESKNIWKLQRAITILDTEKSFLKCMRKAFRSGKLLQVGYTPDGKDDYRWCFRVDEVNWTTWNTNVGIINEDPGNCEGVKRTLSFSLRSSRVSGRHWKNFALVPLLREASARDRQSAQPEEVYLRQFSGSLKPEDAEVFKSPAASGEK
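Fluo-8 calcium influx in TRPV1-expressing cells, kinetic read (ex 480/em 520 nm). Compound added and read 3 min for agonist activity, followed by capsaicin at EC20 final and 2 min further read for enhancement.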
TRPV1 PAM: potentiators of human vanilloid receptor 1 (TRPV1); Q8NER1; TRPV1-expressing cells, Fluo-8 calcium influx, capsaicin EC20 potentiation; potentiation, % at 8.33 µM; 0.02% of 320,000 active; AID 540277; in the data active = potentiation above about 80%; inconclusive = between about 30% and that limit; also: 0% is about no effect
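Cells expressing TRPV1 were dye-loaded with Fluo-8 and read kinetically: 10 s baseline, 3 min after compound (agonist portion), then 2 min after EC20 capsaicin (allosteric enhancer portion). Calcium-bound dye fluorescence at 480/520 nm.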
Numbers without * were called inactive; ? = inconclusive; . = no result given. In the library only some 1.2% were active in any assay of this set; here they are far more common.

SMILES	KCNH2 3.1 block	KCNH2 WT inh	TRPV1 ag	TRPV1 PAM
COCCCn1c(SCC(=O)Nc2ccc(C)cc2)nc2ccccc2c1=O	-13.5	2.8	24.2	-4.7
COc1ccc(C[C@H]2CN3C(=NC[C@H]3Cc3ccccc3)N2CCNC(=O)c2ccc(C)c(Br)c2)cc1	-10.3	-12.6	6.4	?
COc1ccc(OCC(O)CN2CCN(c3ccc(OC)cc3)CC2)cc1 (stereo not drawn)	-17.5	14.9	-0.9	8.6
CCOC(=O)N1CCN(C(=S)NC(=O)c2ccc(F)cc2)CC1	-72.5*	-4.7	2.0	3.9
COn1c(-c2ccccc2)nc2ccc(Cl)cc21	-94.1*	-6.2	20.0	-43.0
COc1ccc(NC(=O)CN(C)C(=O)c2oc3c(ccc4ccccc43)c2C)cc1	3.3	1.4	?	-9.0
CCOC(=O)/C(=C/C=C1\Sc2cc(C)c(C)cc2N1CC)C(C)=O	21.4	-15.5	105.7*	-5.0
COc1ccccc1Nc1nc(N)nc(CN2CCC(Cc3ccccc3)CC2)n1	-104.0*	-155.2*	13.0	?
COc1ccc(S(=O)(=O)N2CCCCC2)cc1C(=O)N1CCCC1	-11.2	-70.1*	0.4	-2.4
COc1ccc(CCNC(=O)c2csc3c2CCCC3)cc1	11.5	-2.5	7.0	-1.1
CCc1ccc(C(=O)Nc2ccc(OC)c(S(=O)(=O)N3CCOCC3)c2)cc1	11.2	10.7	6.5	-1.3
Cc1cc(NCCCn2ccnc2)n2ncc(-c3ccc(Cl)cc3)c2n1	-73.1*	-2.4	2.4	3.6
O=C(COC(=O)/C=C/c1ccccc1[N+](=O)[O-])NNC(=O)c1ccc(F)cc1	2.6	-5.3	-0.9	-4.1
Nc1nonc1-n1nnc(C(=O)N/N=C/c2ccc(O)cc2)c1COc1ccc(F)cc1	-4.5	3.7	?	7.0
CCOc1ccc(C(=O)NC(=S)Nc2ccccc2N2CCC(C)CC2)cc1[N+](=O)[O-]	-24.0	-9.4	2.4	-0.9
c1ccc(C(c2ccccc2)c2noc(CN3CCN(C4CCCC4)CC3)n2)cc1	-29.6	17.9	1.8	6.3
COc1ccc(S(=O)(=O)NCC(=O)N(CC(=O)NCC2CCCO2)Cc2ccccc2)cc1 (stereo not drawn)	-2.7	-10.5	-2.8	0.7
COc1ccc(N(Cc2cc3ccccc3[nH]c2=O)S(C)(=O)=O)cc1	-29.1	0.4	3.3	0.3
Cc1ccc(O)c(NC(=O)CSc2ccc(Cl)cc2)c1	-105.0*	-12.2	?	0.2
COc1ccc(CCNCC(=O)Nc2ccc(C)c(Br)c2)cc1OC	-72.2*	12.8	28.9	-8.1
COc1ccc(Nc2nc(N)nc(CN3CCOCC3)n2)cc1	-14.2	6.5	-2.2	-15.6
N/C(=N\OC(=O)c1ccc2c(c1)OCO2)c1cccc([N+](=O)[O-])c1	26.9	0.6	25.0	-10.9
Cc1ccc(NC(=O)CSc2nc3ccccc3c(=O)n2Cc2cccs2)cc1	-72.7*	14.6	26.7	-5.1
CC(C)Oc1ccc(S(=O)(=O)N2CCOCC2)cc1NC(=O)C1=NN(c2ccccc2)C(=O)CC1	11.0	0.9	9.0	-5.9
CC1([N+](=O)[O-])COC2(CCCCC2)OC1	14.6	6.2	.	.
SMILES	KCNH2 3.1 block	KCNH2 WT inh	TRPV1 ag	TRPV1 PAM
C[C@H](CO)N1C[C@H](C)[C@@H](CN(C)Cc2ccc3c(c2)OCO3)Oc2c(NC(=O)C3CCCCC3)cccc2C1=O	-96.2*	-3.6	.	.
COc1cc(NC(=O)c2ccc(F)cc2)ccc1NC(=O)c1cc2ccccc2o1	5.1	-7.9	1.4	22.4
CC1CCC(NC(=O)CSc2nnc(-c3cccnc3)o2)CC1 (stereo not drawn)	2.3	-2.8	-0.3	-4.1
COc1ccc(N2CCN(CC(O)COC(c3ccccc3)c3ccccc3)CC2)cc1 (stereo not drawn)	-104.9*	?	1.3	0.8
CCOc1ccc(-c2nc[nH]c2[N+](=O)[O-])cc1	-198.4*	-8.5	-1.6	-2.3
C[C@H](CO)N1C[C@H](C)[C@H](CN(C)C(=O)Cc2ccccc2)OCc2cnnn2CCCC1=O	17.9	-264.5*	.	.
CCOC(=O)C(C)Sc1nc2c(c(=O)[nH]c(=O)n2C)n1Cc1ccc(Cl)cc1 (stereo not drawn)	-91.3*	?	11.3	0.8
Cc1ccc(S(=O)(=O)NCC(=O)N(CCc2ccccc2)CC(=O)NCc2ccco2)cc1	-8.9	-74.8*	1.5	0.1
COc1cc(NC(=O)c2cc3ccccc3o2)ccc1NC(=O)c1ccco1	-81.5*	13.7	0.9	-1.3
O=C(Cn1ccccc1=O)Nc1ccc(Cl)c(S(=O)(=O)N2CCCCC2)c1	-2.4	-3.7	9.8	-10.3
CCOC(=O)/C=C1/SCC(=O)N1CCOc1cccc(Br)c1	-9.3	-12.2	.	.
O=C(NCCC1=CCCCC1)c1ccc(Cl)c(S(=O)(=O)N2CCCCC2)c1	13.9	12.0	?	-1.4
